Screening data as filed in PubChem.
S1P4 ag: agonists of human S1P4 receptor. O95977. S1P4-expressing cell line, agonist reporter assay. activation, % at 4.98 µM. 0.35% of 220,000 active. AID 1509; in the data active = activation above about 11%
DTT redox prof: compounds producing H2O2 with reducing agent – biochemical, NIH compound library profiling, artefact control for MLSCN library redox annotation, primary screen; AID 878; DTT-dependent redox cycling H2O2, phenol red/HRP absorbance; 100% = 100 µM peroxide control, 0% = buffer; activation, % at 10 µM; 0.03% of 200,000 active;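 active = activation of at least 50% relative to the plate's high and low controls in the primary single-dose screen; inactive = activation below 50%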;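 note: compound incubated with DTT at 0.8 mM final as the reducing agent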
S1P4 antag: antagonists of human S1P4 receptor; inhibition, % at 4.98 µM; AID 1510; 0.26% of 220,000 active; O95977; S1P4-expressing cells, antagonist mode, reporter read-out; in the data active = inhibition above about 29%
p97 inhibitor: blocks human p97 ATPase activity. P55072. recombinant p97 ATPase, Kinase-Glo ATP luminescence, 3 h. inhibition, % at 8 µM. 0.42% of 220,000 active; in the data active = inhibition above about 15%
S1P3 antag: S1P3 (human) receptor antagonism; CHO S1P3 NFAT-BLA reporter, FRET fluorescence, antagonist mode; Q99500; 0.27% of 170,000 active; inhibition, % at 4.98 µM;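 active = inhibition above the plate cutoff, the mean inhibition of test wells on that plate plus 3 SD, cut at about 28% in these data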;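 note: cells challenged with S1P at its EC80 of 0.8 µM; blue over green emission ratio from cleaved BLA substrate after 4 h stimulation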
Target sequence (Q99500 whole entry, looked up): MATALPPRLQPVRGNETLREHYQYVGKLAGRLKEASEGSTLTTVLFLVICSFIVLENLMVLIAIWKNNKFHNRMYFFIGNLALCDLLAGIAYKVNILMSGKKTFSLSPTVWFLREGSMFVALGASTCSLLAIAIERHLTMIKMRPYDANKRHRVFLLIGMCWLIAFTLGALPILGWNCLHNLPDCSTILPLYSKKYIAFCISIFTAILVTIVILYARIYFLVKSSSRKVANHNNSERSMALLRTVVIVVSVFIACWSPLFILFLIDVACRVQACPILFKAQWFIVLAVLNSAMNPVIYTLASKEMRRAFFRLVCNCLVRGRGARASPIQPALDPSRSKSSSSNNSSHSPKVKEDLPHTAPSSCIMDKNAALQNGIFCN
Arbovirus inh: arbovirus infection inhibition. 0.37% of 200,000 active. inhibition, % at 10 µM. arbovirus infection cell-based antiviral screen. AID 1251; in the data active = inhibition above about 30%
p97 confirm: human p97 ATPase inhibition, confirmation; shares compounds with p97 inhibitor; recombinant p97 ATPase, Kinase-Glo ATP luminescence; inhibition, % at 8 µM; 44% of 760 active; AID 1517;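 active = percent inhibition of p97 ATPase above a set limit, the primary screen's mean plus 3 SD, cut at about 15% in these data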
Hits are given with their value; 0 = inactive; - = no result shown. Most compounds without a hit are left out; they make up all but 1.6% or so of the library.

SMILES	S1P4 ag	DTT redox prof	S1P4 antag	p97 inhibitor	S1P3 antag	Arbovirus inh	p97 confirm
CCOC(=O)CC(NC(=O)Cn1nnc(-c2ccccc2)n1)c1ccc(OC)cc1 (stereo unspecified)	0	0	0	0	0	0	-
Cc1[nH][nH]c(=O)c1C(c1ccc(-c2ccc(Cl)c(C(=O)O)c2)o1)c1c(C)[nH][nH]c1=O	0	0	0	16	0	0	35
COC(=O)c1cc(=O)n(-c2ccc(C(F)(F)F)cc2)[nH]1	0	-	0	0	0	-	-
COc1cc(/C=c2\sc3n(c2=O)C(c2ccccc2)C(c2ccccc2)=NN=3)ccc1O (stereo unspecified)	0	0	0	16	-	0	0
CN(C)C=NC(=O)c1cn(-c2ccc(F)cc2)c(=O)c2ccccc12	0	0	0	16	0	0	0
CSc1nc(N(CCO)CCO)c2sc3nc(-c4ccco4)c4c(c3c2n1)CCC4	0	0	0	20	-	0	0
COC(=O)c1ccccc1-c1ccc(C(c2c(C)[nH][nH]c2=O)c2c(C)[nH][nH]c2=O)o1	0	0	0	20	0	0	0
COc1ccc(F)cc1C(=O)C1CCCN(Cc2ccc(Sc3nncn3C)o2)C1 (stereo unspecified)	0	0	0	0	0	0	-
N#Cc1ccccc1S(=O)(=O)Nc1ccc2c(c1)C(=O)OC2	0	-	0	0	0	-	-
O=C(O)c1cc(-c2c[nH]c3ccccc23)nc2cc3ccccc3cc12	0	-	0	27	0	-	27
O=C(O)C1CSC(c2ccc(O)c([N+](=O)[O-])c2)N1 (stereo unspecified)	0	0	0	16.4	0	0	0
Cc1ccc(/C=C/C(=O)Nc2nc3ccccc3[nH]2)cc1	0	0	0	0	0	0	-
COc1ccc(CCNC(=O)Cn2c(=O)n(-c3ccc(F)cc3F)c(=O)c3sccc32)cc1OC	0	0	0	0	0	0	-
Cc1cc(CNC(=O)CC2C(=O)NCCN2Cc2ccccc2C(F)(F)F)on1 (stereo unspecified)	0	0	0	0	0	0	-
C#CCOCCOCCOCCNc1nc(N2CCN(C(=O)[C@H](Cc3ccc(O)cc3)n3cc([C@@H](N)C(C)CC)nn3)CC2)nc(N2CCN(C(=O)[C@H](Cc3cc4ccccc4[nH]3)n3cc([C@@H](N)CC(C)C)nn3)CC2)n1 (stereo partly specified)	0	0	0	22	0	0	0
CC(C)N(C(=O)COC(=O)[C@H](C)NC(N)=O)c1ccccc1	0	0	0	15.4	0	0	0
Cc1cc(C)c[n+](-c2nc([O-])sc2C=O)c1	0	0	0	0	-	0	-
Cc1nc(C#N)c(N/N=C/c2c(F)cccc2Cl)o1	0	0	0	0	0	0	-
Cc1ccc(OCCn2cc(/C=N/NC(=O)c3ccncc3)c3ccccc32)cc1	0	0	0	0	0	0	-
N=C1/C(=C/c2coc3ccccc3c2=O)C(=O)N=C2SC(c3ccco3)=NN12	0	-	0	16	0	-	19
CCOC(=O)Cc1csc(NC(=O)CC)n1	0	0	0	0	0	0	-
Cc1cc(NC(=O)c2ccc3c(c2)OCCO3)ccc1NC(=O)c1cc2ccccc2o1	0	0	0	16	0	0	15
CCCCC(=Nc1ccc(N)cc1)C1=C(O)C(C(=O)OC)C(C)(C)CC1=O (stereo unspecified)	0	0	0	18	-	0	0
CCC(=Nc1ccc(N)cc1)C1=C(O)C(C(=O)OC)C(C)(C)CC1=O (stereo unspecified)	0	0	0	15	0	0	0
CCOc1cc(/C=C2/C(=O)N(c3ccccc3)N=C2C)ccc1OC(=O)c1ccco1	0	0	0	27	-	0	0
SMILES	S1P4 ag	DTT redox prof	S1P4 antag	p97 inhibitor	S1P3 antag	Arbovirus inh	p97 confirm
CC(NC(=O)Nc1ccc(O)cc1)(C(F)(F)F)C(F)(F)F	0	0	0	29.7	-	0	0
O=C(c1ccc(Cl)c(S(=O)(=O)N2CCCCCC2)c1)N1CCN(c2ccccc2O)CC1	0	0	0	0	0	0	-
CC1CC(C)(C)Nc2ccc(OC(=O)c3ccco3)cc21 (stereo unspecified)	0	0	0	0	0	0	-
CCCC(=Nc1ccccc1)C1=C(O)C(C(=O)OC)C(C)(C)CC1=O (stereo unspecified)	0	0	0	0	0	0	-
N#CCSc1nnc(N)s1	0	0	0	0	0	0	-
O=C(CN(C(=O)Cn1nnc(-c2cccs2)n1)c1ccc2c(c1)OCCO2)NC1CCCCC1	0	0	0	15.4	0	0	0
O=C(Oc1ccccc1C(=O)Nc1ccccc1)c1ccccc1Br	0	0	0	23	0	0	30
Cc1cc(C(=O)COC(=O)CCc2nc3ccccc3c(=O)[nH]2)c(C)n1CC1CCCO1 (stereo unspecified)	0	-	0	0	0	-	-
O=S(=O)(c1ccc(Oc2ccc(S(=O)(=O)N(CCO)CCO)cc2)cc1)N(CCO)CCO	0	0	0	0	0	0	-
O=[N+]([O-])c1cc(-c2ncccn2)cs1	0	0	0	0	0	0	-
O=C(O)c1cccc(Nc2ncnc3ccc(Br)cc23)c1	0	-	0	16.8	0	-	20.6
N#Cc1cc2ccc(N3CCOCC3)cc2cc1C#N	0	0	0	15	0	0	19
O=C1C(Nc2ccccc2)=C(N2CCCCC2)C(=O)c2ccccc21	0	0	0	0	-	0	-
c1cncc(CSc2nnc(-c3cccnc3)n2Cc2ccco2)c1	0	0	0	0	0	0	-
CSc1sc(C(=O)NN)c2c1C1(CCC2)SCCS1	0	-	0	0	0	-	-
O=C(CSc1nc2ccccc2s1)Nc1cc(S(=O)(=O)N2CCOCC2)ccc1O	0	0	0	17	0	0	0
O=C(c1cc(=O)[nH]c2ccccc12)N1CCN(c2ccccc2)CC1	0	-	0	0	0	-	-
c1ccc(Nc2nc(NCc3ccco3)c3ccccc3n2)cc1	0	-	0	22	0	-	28
COc1cc(OC)cc(C(=O)NNC(=S)Nc2ccc(S(N)(=O)=O)cc2)c1	0	0	0	21	0	0	25
CC(C)Cc1nnc(NC(=O)Cc2ccc([N+](=O)[O-])cc2)s1	0	0	0	0	0	0	-
Cc1cc(C)c(C)c(OCCCn2ccnc2)c1	0	0	0	0	-	0	-
CCOC(=O)c1ccc(NC(=O)CN2C(=O)CCC2=O)cc1	0	0	0	0	-	0	-
Cc1sc(/N=C/c2ccccc2O)c(C#N)c1C	0	0	0	0	-	0	-
C#CCOCCOCCOCCNc1nc(N2CCN(C(=O)[C@H](Cc3cc4ccccc4[nH]3)n3cc([C@@H](N)CC(C)C)nn3)CC2)nc(N2CCN(C(=O)[C@H](Cc3cc4ccccc4[nH]3)n3cc([C@@H](N)CC(C)C)nn3)CC2)n1	0	0	0	27	0	0	27
CSc1nsc2nc(=O)c(/C=C3\C(C)=Nc4ccc(C)cc43)c(N)n12	0	0	0	0	0	0	-
SMILES	S1P4 ag	DTT redox prof	S1P4 antag	p97 inhibitor	S1P3 antag	Arbovirus inh	p97 confirm
O=C1/C(=C/c2c[nH]c3ccccc23)CCC/C1=C\c1c[nH]c2ccccc12	0	0	0	29	0	0	23
N=C1/C(=C\c2coc3ccc(O)cc3c2=O)C(=O)N=C2SC=CN12	0	-	0	28	0	-	24
CCOC(=O)C1=C(c2ccccc2)NC(N)=NC1c1ccc(OCc2ccc(C(=O)OC)cc2)cc1 (stereo unspecified)	0	-	0	32.9	0	-	34.6
Cc1ccc(S(=O)(=O)N2CCOCC2)c2nsnc12	0	0	0	0	-	0	-
CCOC(=O)CS(=O)(=O)c1ccc(C(F)(F)F)cn1	0	0	0	0	-	0	-
N=C1/C(=C\c2coc3ccccc3c2=O)C(=O)N=C2SC(c3ccncc3)=NN12	0	-	0	32	0	-	44
